# Many of the other results were omitted from the sample, so hits are more common in it than they were.
# GPT2 inh – inhibitors of human GPT2 alanine aminotransferase. Q8TD30. Recombinant GPT2, coupled pyruvate oxidase/HRP Amplex Red fluorescence. Potency, µM (highest dose often 57.7 µM), for inactives: top-dose activity change, negative = inhibition, hits mostly inhibitors. actives 0.25% (n = 100,000). AID 1671188; active = well fitted inhibition curve with a large enough effect; inconclusive = small, poorly fitted or top-dose-only effect; also: % is scaled to controls: 0 for no effect and ±100 for the full control effect; nearly all actives have a fitted effect of over 60% in size
#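 Inhibition is scored from Amplex Red fluorescence generated when pyruvate oxidase and HRP act on pyruvate released by GPT2. Reactions contain 10ng/uL enzyme, 250uM a-KG and 2mM L-alanine and run 30 min at room temperature.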
# NPR1 antag – blocks ANP-stimulated signaling of human Npr1 receptor; P16066; HEK293 hNpr1 GloSensor cGMP, ANP-stimulated luminescence; Potency, µM (titrated, usually from 46.3 µM), for the others: at the highest dose activity change, negative = inhibition, hits mostly inhibitors; actives 1.6% (n = 76,000); AID 1347048; also: % is scaled to controls: 0 for no effect and ±100 for the full control effect; nearly all actives have a fitted effect of over 60% in size
#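 HEK293 cells stably expressing human Npr1 and cGMP GloSensor pGS-40F, loaded 2 h with 2% GloSensor reagent, given compound 30 min at room temperature. Luminescence read before and 20 min after 0.1 nM hNppA.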
# NPR1 antag cnf – confirmation of human Npr1 natriuretic peptide receptor antagonists. shares compounds with NPR1 antag. HEK293 hNpr1 cGMP GloSensor luminescence, ANP-stimulated. Potency, µM (top dose mostly 57.6 µM), without a hit: top-dose activity change, negative = inhibition, hits mostly inhibitors. actives 76% (n = 1,400). AID 1347044; also: nearly all actives have a fitted effect of over 70% in size
# Npr2 selectivity – selectivity test of Npr1 antagonists against human Npr2; shares compounds with NPR1 antag; HEK293 hNpr2 GloSensor cGMP luminescence, CNP-stimulated; Potency, µM (titrated, usually from 57.6 µM), for the others: at the highest dose activity change, negative = inhibition, actives largely listed as inhibitors; actives 67% (n = 1,400); also: nearly all actives have a fitted effect of over 70% in size
# FLuc inh counter – inhibits firefly luciferase, false Npr1 antagonist flag | actives 0.7% (n = 1,400) | purified FLuc enzyme, luminescence, Km substrate | Potency, µM (titrated, usually from 57.6 µM), inactives show at the top dose activity change, negative = inhibition, most hits filed as inhibitors | shares compounds with NPR1 antag; active = well fitted inhibition curve with a large enough effect; inconclusive = small, poorly fitted or top-dose-only effect; also: series mostly up to about 58 µM; 0% is about no effect
# Target sequence (P08659 whole entry, looked up): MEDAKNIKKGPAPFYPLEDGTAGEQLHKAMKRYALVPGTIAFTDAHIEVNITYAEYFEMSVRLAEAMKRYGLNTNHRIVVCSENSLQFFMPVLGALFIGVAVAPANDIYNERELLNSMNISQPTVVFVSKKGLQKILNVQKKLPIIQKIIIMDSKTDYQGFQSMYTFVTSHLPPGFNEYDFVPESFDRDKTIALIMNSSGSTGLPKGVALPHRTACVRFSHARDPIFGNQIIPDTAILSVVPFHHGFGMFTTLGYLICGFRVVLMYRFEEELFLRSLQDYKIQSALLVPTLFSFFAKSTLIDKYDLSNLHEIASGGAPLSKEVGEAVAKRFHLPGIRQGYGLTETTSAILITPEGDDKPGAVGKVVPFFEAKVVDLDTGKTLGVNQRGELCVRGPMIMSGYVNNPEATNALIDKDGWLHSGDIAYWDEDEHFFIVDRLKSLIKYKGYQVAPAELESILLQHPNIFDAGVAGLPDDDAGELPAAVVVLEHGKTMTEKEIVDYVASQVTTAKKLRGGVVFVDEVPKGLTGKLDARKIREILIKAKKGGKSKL
# GloSensor cGMP – control cell line activity, Npr1 antagonist counter-screen; HEK293 GloSensor cGMP, SNP-stimulated, luminescence; Potency, µM (doses to about 57.6 µM), inactives show at the highest dose activity change, negative = inhibition, actives largely listed as inhibitors; actives 69% (n = 1,400); shares compounds with NPR1 antag; also: % is scaled to controls: 0 for no effect and ±100 for the full control effect; nearly all actives have a fitted effect of over 70% in size
# An asterisk follows results filed as active; i = inactive; u = inconclusive; x = no result shown; [ ] = another dose, or the depositor's remark. Unless noted, calls follow the shape of the full dose curve. Potency is read from the fitted curve at half-maximal effect.
SMILES,GPT2 inh,NPR1 antag,NPR1 antag cnf,Npr2 selectivity,FLuc inh counter,GloSensor cGMP
O=C1[C@H]2CN(Cc3cccc(F)c3)C[C@H]2C(=O)N1Cc1ccc2c(c1)OCO2,i,1%,x,x,x,x
N#Cc1ccc(CN2CCC3(CC2)CC(c2cccc(C(F)(F)F)c2)=NO3)cc1,2%,8.9µM*,u,u,2%[86.2 µM],u
Cc1ccc(CN2C[C@@H](CO)[C@H](c3nc(-c4ccncc4)no3)C2)cc1,-19%,11µM*,24µM*,24µM*,-7%,24µM*
O=C(c1ccncc1)N1CCCC(n2cc(-c3nc(-c4ccccc4)no3)nn2)C1 (stereo not drawn),i,-29%,x,x,x,x
CC(C)c1ccc(CC(=O)N2CCCc3ncc(C(=O)N(C)c4ccccc4)cc32)cc1,-9%[88.5 µM],u,35µM*,44µM*,0%[86.2 µM],44µM*
CN1C[C@@H](NC(=O)CC(C)(C)C)C[C@H]1c1nc(-c2ccc3c(c2)OCO3)no1,-8%[88.5 µM],25µM*,u,u,-3%[86.2 µM],40µM*
NC(=O)c1ccc(NC(=O)c2cc3n(n2)CC(c2ccc(Br)cc2)OC3)cc1 (stereo not drawn),i,u,x,x,x,x
COc1ccc(CC(=O)NC2CCN(c3cc(-c4ccc(OC)cc4)[nH]n3)CC2)cc1,-16%,-25%,u,u,0%,-27%
CC(C)Oc1ccc(CNC(=O)c2cc3n(n2)CC(c2ccc(Cl)cc2)OC3)cc1 (stereo not drawn),u,u,u,-22%,2%,-25%
O=C(NCCc1ccccc1)N1CCC(Oc2ccc(-c3noc(C4CC4)n3)cc2)C1 (stereo not drawn),i,-21%,x,x,x,x
COc1ccc2nc(C[C@@H]3C[C@@H](C(C)C)[C@H](CNCc4ccccc4OC)C=C3C)[nH]c2c1,0%,-26%,u,u,-2%,-26%
CC[C@H]1CN(Cc2ccncc2)CC[C@H]1CC(=O)N1CCC(C(=O)OC)CC1,1%[88.5 µM],3%[70.6 µM],x,x,x,x
COc1cccc(CN2CCC3(CC2)CC(c2cccnc2)=NO3)c1,i,1%,x,x,x,x
Cc1nn(CCC#N)c(C)c1[C@@H]1C=C[C@@H](NS(=O)(=O)c2cccs2)C1,2%[88.5 µM],-3%[70.6 µM],x,x,x,x
Cc1oc(C(O)c2ccccc2F)nc1C(=O)Nc1ccccc1 (stereo not drawn),4%[88.5 µM],-30%[70.6 µM],x,x,x,x
COc1ccc(-c2noc(N(C)Cc3ccccc3)n2)cc1OC,u,4%,x,x,x,x
CCC(NC(=O)c1cc(OC)ccc1OC1CCN(C(C)=O)CC1)c1ccncc1 (stereo not drawn),-24%,2%,x,x,x,x
Cc1cc(C)n(CCC(=O)N[C@@H]2CN(Cc3ccccc3)C[C@H]2CN(C)C)n1,i,-2%,x,x,x,x
Cc1cccc(C(=O)NCc2nnc3c(-c4nc(C(C)C)no4)cccn23)c1,-4%,6%,x,x,x,x
COc1cccc(N2C(=O)NC(=NC3CCCC3)C23CCN(CCC(C)C)C3)c1 (stereo not drawn),-6%,x,x,x,x,x
CN(Cc1ccc(C(F)(F)F)cc1)Cc1cccc(C(F)(F)F)c1,u,10%,x,x,x,x
CCCC(=O)N1CCN(C2CCN(CCC(C)C)C2=O)CC1 (stereo not drawn),4%,5%,x,x,x,x
CN(C)C(=O)N1C2CCC1CN(c1ccc(C(F)(F)F)cc1)C2,-2%,x,24µM*,19µM*,1%,15µM*
O=C(Nc1cccc(F)c1)C1CCN(c2cc(C(F)(F)F)ncn2)CC1,u,11µM*,22µM*,u,0%,19µM*
COc1ccc(CN2CCc3nc(C(=O)NCc4ccncc4)oc3CC2)cc1OC,-8%[88.5 µM],-24%[70.6 µM],x,x,x,x
SMILES,GPT2 inh,NPR1 antag,NPR1 antag cnf,Npr2 selectivity,FLuc inh counter,GloSensor cGMP
COc1ccc(C(=O)N2CCn3c(nn(-c4ccc(Cl)cc4)c3=O)C2)cc1,-14%,x,u,22µM*,0%,27µM*
CCOc1ccccc1C(=O)NCCc1noc(-c2ccccc2)n1,3%,-15%,x,x,x,x
Cc1cn2nc(C(=O)N3CCC(NC(=O)c4ccc(F)cc4)CC3)cc2c(=O)[nH]1,i,0%,x,x,x,x
FC(F)(F)c1ccc2nc([C@H]3CCN(CC4CC4)C3)[nH]c2c1,-8%[88.5 µM],-6%[70.6 µM],x,x,x,x
CC(=O)N1C[C@@H](C(=O)NCCc2cccs2)[C@H](c2nc(C)no2)C1,-13%,0%,x,x,x,x
Cc1nc(N2CCCC2)nc(N2CCC3(CC2)OCCCC3O)c1C (stereo not drawn),-23%,0%,x,x,x,x
O=C(c1cc(CN2CCOCC2)on1)N1CCC(c2nc(C3CCOCC3)no2)C1 (stereo not drawn),-4%,-14%,-2%,4%,5%,11%
O=C(NCCc1cccc(Oc2ccccc2)c1)[C@H]1CCC[C@H](O)C1,1%[11.5 µM],14µM*,24µM*,22µM*,1%,22µM*
CC(C)C(=O)Nc1cc(-c2ccncc2)nn1-c1ccccc1,3%[88.5 µM],x,x,x,x,x
CN(C)c1ccc(-c2nnc([C@H]3CCN(C4CCC4)C3)o2)cc1,5%[88.5 µM],1%[70.6 µM],x,x,x,x
CC(=O)N1CCC(COc2ccc3c(cnn3CC[S+](C)(=O)[O-])c2)CC1,-11%[88.5 µM],-1%[70.6 µM],x,x,x,x
O=C(c1ccc(Cl)cc1)N1CCN(C(=O)c2nnn3c2COC(c2ccccc2)C3)CC1 (stereo not drawn),i,-11%,x,x,x,x
CCc1ccc(CNC(=O)c2cc3n(n2)CC(c2ccc(Cl)cc2)OC3)cc1 (stereo not drawn),0%,u,x,x,x,x
CCc1cnc(N2CCC(COc3ccc4c(cnn4CC[S+](C)(=O)[O-])c3)CC2)nc1,1%,8.9µM*,8.6µM*,9.7µM*,0%,6.9µM*
O=C(COc1ccc(F)cc1)N1CCOc2ccc(N3CCOCC3)cc2C1,4%,x,x,x,x,x
COc1ccc2nc3n(c2c1)[C@@H](CNCc1ccc2c(c1)OCO2)COC3,u,32µM*,40µM*,40µM*,-9%[86.2 µM],40µM*
COc1ccccc1NC(=O)C1c2ccccc2C(=O)N(Cc2ccccc2)C12CCCC2 (stereo not drawn),-18%,-12%,x,x,x,x
COc1ccc(Cl)cc1C(=O)N1CCN(C(=O)c2nnn3c2COC(c2ccccc2)C3)CC1 (stereo not drawn),i,u,u,u,2%,-25%
N#Cc1cccnc1N1CCCC(CO)(CCCc2ccccc2)C1 (stereo not drawn),1%,-3%,x,x,x,x
COCc1nc2nc(-c3ccccc3)c(-c3ccc(OC)nc3)cc2n1C,2%[88.5 µM],-10%[70.6 µM],x,x,x,x
O=C1CN(Cc2ccc(-c3cc(F)cc(F)c3)cc2)CCN1c1nccc(Cl)n1,-4%,-22%,x,x,x,x

# High-throughput results as filed in PubChem.
